Data published in PubChem BioAssay AID900 (National Center for Advancing Translational Sciences (NCATS), 2007).
Several values for one entry are separate records, joined by “and”; a condition that tells them apart may be missing. Identical values can stand only once. Among all 75,000 compounds or so, about 20 (0.03%) were called active. Another 1% or so got no clear call; they are omitted. Calls come from the whole dose curve; as a rule, active = well fitted inhibition curve with a large enough effect; inconclusive = small, poorly fitted or top-dose-only effect; inactive = flat fitted curve, though single readings scatter. Not all results are given here.

Target: Caspase-1 (Homo sapiens) (UniProt P29466)
Assay: qHTS Assay for Allosteric/Competitive Inhibitors of Caspase-1;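 note: plate controls were vehicle for no effect and no substrate for full effect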
Conditions: Caspase-1 enzyme, Ac-WEHD-AFC fluorogenic rate; series mostly up to 57.5 µM
Source text: NIH Molecular Libraries Screening Centers Network [MLSCN]
NIH Chemical Genomics Center [NCGC]
PI Name: Dr. James Wells,
Dr. Enrique Perez-Paya, Dr.Janice Williams, Dr. Dennis Wolan, a person
The caspases (Cysteine Aspartyl Protease) comprise a related family of 14 dimeric proteases that are critical mediators of apoptosis (programmed cell death) and inflammation. The caspases represent an important class of drug targets for stroke, ischemia, cancer and inflammatory diseases. […] One goal of this project was to identify compounds that act as allosteric inhibitors via stabilizing the procaspase form of the enzyme. Previous work in Well's laboratory has shown that such allosteric inhibitors can be identified and these act by binding at the dimer interface of enzyme (Hardy, Lam et al., 2004).
The biochemical assay was configured using purified caspase 1 at a high enzyme concentration to promote formation of the homodimers and thus facilitate the identification of allosteric inhibitors. The overall goal was to identify reversible inhibitors with better drug-like properties than the currently available set of aspartyl-containing peptidomimetics that covalently bind the active site. Caspase 1 was assayed using the profluorescent substrate Ac-WEHD-AFC. After initiation of the assay with substrate the plates were rapidly read using an automated robotic system (Kalypsys, Inc.) to maintain consistent timing. A kinetic mode of detection was used where the initial rate was collected (estimated final product formation was ~10%). Compounds were screened as a concentration-titration series that ranged from 57 uM to 0.7 nM. Below is the protocol used for caspase 1.
NCGC Assay Protocol Summary:
Caspase 1 was prepared in buffer (50 mM HEPES pH 7.5, 50 mM KCl, 200 mM NaCl, 10 mM DTT, 0.1% CHAPS) at a concentration of 66.6 nM and 3 uL was dispensed to all wells using black solid Kalypsys 1536-well plates. 20 nL of DMSO containing compounds was added using a pin-tool (Kalypsys Inc.) to columns 5-48. Then 20 nL of DMSO solution from a control plate was added to columns 1-4. Controls were: Column 1, 16 point titration with each concentration in duplicate (1:1 dilutions in DMSO; final starting concentration was 57 uM) of the caspase 1 inhibitor Ac-WEHD-CHO (Alexis Biochemicals); Column 2, a 16 point titration with each concentration in duplicate of the free AFC fluorophore prepared in DMSO (Alexis Biochemicals), final starting was 40 uM; Column 3 neutral (DMSO only) control; Column 4: DMSO alone, to serve as a negative control (no substrate was added). Then 1 uL of 20 uM the substrate Ac-WEHD-AFC (Alexis Biochemicals) prepared in the same buffer was dispensed to all wells except columns 2 and 4 and the plates were immediately transferred (< 1 min) to the Viewlux. The plates were then exposed using 405 nm excitation/520 nm emission filters for 4 sec and read at 20 sec intervals for 3 min. Final enzyme concentration was 50 nM and the final substrate concentration was 5 uM.
Concentration-response curves were fitted to the data calculated from slope of the linear regression of fluorescent intensity versus time (the rate). The concentration-effect curves were then classified based on curve quality (r2), response magnitude and degree of measured activity. […] Inconclusive compounds had appreciable concentration-dependent effects on both the measured rate and the interpolated basal fluorescence intensity at the start of the reaction but where the basal fluorescent intensity was marginal (e.g. < 10-fold). Inconclusive compounds also encompass highly fluorescent compounds (>100-fold increases in fluorescent intensities values relative to controls) where artificial concentration-dependent decreases in the rate occurred at high compound concentrations due to fluorescent interferences.
Keywords: Caspase 1, proteases, profluorescent, MLSMR, MLSCN, NIH Roadmap, qHTS, NCGC

Activity change, negative = inhibition, inactive:
O=C(Oc1cc(OC(=O)c2ccccc2)c2c(c1)OC(c1ccc(OC(=O)c3ccccc3)c(OC(=O)c3ccccc3)c1)[C@@H](OC(=O)c1ccccc1)C2)c1ccccc1 (stereo partly drawn), O=C(/C(=N\O)n1cncn1)c1ccc(Br)cc1Br, CCC1(C)CC(=O)NC1=O (stereo not drawn), Cc1c(S(=O)(=O)O)oc2c1C(=O)C(=O)c1c-2ccc2c1CCCC2(C)C, Cc1ccc(Cc2nc(-c3cccc(C)c3)no2)cc1, N#CCC(=O)NC(=O)NCC1CC1, CCCCC/C=C/C=C/C=O, Cc1noc(C)c1CSc1nnc2ccc3ccccc3n12, COc1ccc(/C=C/C(=O)c2ccc(OC)cc2O)cc1 -5.59% [at 11.5 µM], CCC(CCC(C)C1CCC2C3CC=C4CC(O)CC[C@@]4(C)C3CC[C@@]12C)C(C)C (stereo partly drawn), Nc1nc2nc(Cl)[nH]c2c(=O)[nH]1, COc1ccc(N2C(=O)C3CCCN3C2c2cccc(OC)c2)cc1 (stereo not drawn), COc1ccccc1OCCNCC(O)COc1cccc2[nH]c3ccccc3c12 (stereo not drawn), Clc1ccc(C2[C@H]3CN(CC4CCCCC4)[C@H](c4ccccc4)C34CC2(c2cccnc2)C4)cn1 (stereo partly drawn), COC1C[C@@H](O[C@@H]2C(C)C(=O)OC(C)C(C)C(O)C(C)C(=O)[C@@]3(CO3)CC(C)C(OC3OC(C)CC(N(C)C)C3O)C2C)OC(C)[C@@H]1O (stereo partly drawn), COc1ccc(C2C(C#N)=C(N)Oc3cc(N)ccc32)cc1OC (stereo not drawn), CO[C@@H]1COC(=O)[C@H](Cc2ccccc2)NC(=O)C/C=C\[C@@H](C)[C@H](OC)COC(=O)[C@@H](C)NC(=O)C/C=C\[C@H]1C 0.468% [at 11.5 µM] and -0.511% [at 11.5 µM], C=C(C)C1CC=C(CO)CC1 (stereo not drawn), C[C@@H]1O[C@@H](OC[C@H]2O[C@@H](Oc3c(-c4cccc(O)c4O)oc4cc(O)cc(O)c4c3=O)[C@H](O)[C@@H](O)[C@@H]2O)[C@H](O)[C@H](O)[C@H]1O, BrC1C(Br)C(Br)C(Br)C(Br)C1Br (stereo not drawn), CC1(C)OC(C(O)(c2ccccc2)c2ccccc2)C(C(O)(c2ccccc2)c2ccccc2)O1 (stereo not drawn) -8.99% [at 11.5 µM], CCOc1ccc(Cn2nnc(C(=O)NCc3ccccc3)c2N)cc1, CC1C(O)CC2C(C(=O)O)=CO[C@@H](O[C@H]3OC(CO)C(O)C(O)C3O)C21 (stereo partly drawn), Cc1cccc2c3c(ccc12)C1=C(C(=O)C3=O)C(C)CO1 (stereo not drawn), C[C@@H]1CC[C@H]2[C@H](C)[C@H]3[C@H](C[C@H]4[C@@H]5CC=C6C[C@@H](O)CC[C@@]6(C)[C@@H]5C[C@@H](O)[C@]34C)N2C1 -2.52% [at 11.5 µM], Cn1c(SCC(=O)N2CCOCC2)nnc1-c1ccc(NC(=O)c2ccccc2F)cc1, CC1CCCN(C(=O)c2ccc3c(c2)C(=O)N(CCC2=CCCCC2)C3=O)C1 (stereo not drawn), CC(C)c1ccc(NC(=O)NC2CCCCC2)cc1, Nc1nc2[nH]c(=O)c(=O)[nH]c2c(=O)[nH]1, COC(=O)[C@@H]1C[C@H]2CC[C@H](O)C[C@H]2N1Cc1ccc(N2CCN(C)CC2)cc1, CC1O[C@@H](Oc2c(-c3ccc(O)c(O)c3)oc3cc(O)cc(O)c3c2=O)C(O)C(O)C1O (stereo partly drawn), Cc1csc(-c2nc3ccccc3n2C)n1, Brc1cc(Br)c(Oc2cc(Br)c(Br)cc2Br)cc1Br, O=C(O)c1ccc(Cl)c(S(=O)(=O)Nc2ccccc2Cl)c1, CC(=O)OCC1OC(C#Cc2ccccc2Cl)C=CC1OC(C)=O (stereo not drawn) -0.455% [at 11.5 µM], C[C@@H]1/C=C\CC(=O)OC[C@H]2O[C@@H](C=C[C@@H]2O)[C@H](C)/C=C\CC(=O)OC[C@H]2O[C@H]1C=C[C@@H]2O 0.74% [at 11.5 µM], CC1CC[C@@]23CCC4(C)[C@@]5(C)CCC6C(C)(C)C(O)CC[C@@]6(C)C5C=C[C@@]4(OC2=O)C3C1C (stereo partly drawn), CC(C)C1=CC2=CC[C@@H]3[C@](C)(CO)CCC[C@]3(C)C2CC1 (stereo partly drawn), COc1ncnc2sc3c(c12)CCCC3, CN1CCC(CNC(=O)c2ccc(-n3c(=O)c(=O)[nH]c4ccccc43)cc2)CC1, O=C(O)[C@@H]1[C@@H](C(=O)O)[C@]23C[C@@]2(C(=O)O)[C@]2(C(=O)O)CCC3=C3CCCC312 -0.0959% [at 11.5 µM], CN(C)Cc1c(C#N)c2ccccc2n1C, COCc1nnc(NC(=O)CS(=O)(=O)Cc2ccccc2)s1, CC(C)=CC1C(C(=O)O)C1(C)C (stereo not drawn), CCC1=C(OC(=O)N(CC)CC)N2C(=O)OC(=NCC3CC3)[C@]2(C)[C@H]2C1=CC[C@H]1C(=O)N(CC(=O)OC)C(=O)[C@H]12, CN1CCc2nc(-c3ccccc3)c(-c3ccccc3)cc2C1 -1.85% [at 11.5 µM], CC1(C)SC2C(NC(=O)COc3ccccc3)C(=O)N2C1C(=O)O (stereo not drawn), O=c1ccc2cc(S(=O)(=O)N3CCN(c4ccccc4)CC3)ccc2o1, CCOC(=O)[C@]1(C(/C=C/c2ccco2)NC(=O)OC)CCCC1=O (stereo partly drawn) -4.71% [at 11.5 µM], Cc1cnc(CNc2nc(-c3cccnc3)nc3ccccc23)cn1, O=C(COc1ccccc1)NCCc1nc2ccccc2[nH]1, COc1ccc(CNc2ncncc2-c2ccccc2OC)c(OC)c1, CCC[C@@H]1C[C@@]1(CCC)C(NC(=O)c1ccc(-c2ccccc2)cc1)c1cccc(Cl)c1 (stereo partly drawn), Cc1cccc(-c2cc(=O)c3cc(C)ccc3o2)c1, COc1ccc(/C=C/NC(=O)c2ccc(OC)cc2)cc1 -1.51% [at 11.5 µM], O=C(CN1CCOCC1)Nc1cc(Cl)ccc1Cl, COC(=O)NC(c1ccccc1)[C@]1(C(C)=O)CCCC1=O (stereo partly drawn) 0.536% [at 11.5 µM], Cc1c2c(nc3ccccc13)-c1cccc(=O)n1C2, COc1ccc(C2CC(=O)c3c(O)cc(OC4OC(COC5OC(C)C(O)C(O)C5O)C(O)C(O)C4O)cc3O2)cc1O (stereo not drawn), CC(=O)/C(=N\N=C(N)N)c1ccccc1 -1.52% [at 11.5 µM], C[C@]12C=CC(=O)C=C1CC[C@@H]1[C@@H]2C(=O)C[C@@]2(C)[C@H]1CC[C@]2(O)C(=O)CO, CC1=C(/C=C/C(C)=C/C=C/C(C)=C/C=C/C=C(C)/C=C/C=C(C)/C=C/C2=C(C)CCCC2(C)C)C(C)(C)CCC1, O=C1[C@H]2[C@H]3[C@H](O)[C@H](O)C/C(=N/OCc4ccccc4)[C@H]3CC[C@@H]2C(=O)N1Cc1ccccc1 -0.986% [at 11.5 µM], COC(=O)[C@@H]1C[C@@]2(O)[C@H](O)[C@H](O)[C@H](O)C[C@H]2N1Cc1ccc(C(C)(C)C)cc1, CC1(C)C(=O)C2(CCCCC2)C(=O)OC1c1cccs1 (stereo not drawn), CCOc1ccccc1C1NC(=O)NC(C)=C1C(=O)OCc1ccco1 (stereo not drawn), CN(C)c1cc2c(Nc3ccc4c(cnn4Cc4ccccc4)c3)ncnc2cn1, O=C(NCCN=C1NS(=O)(=O)c2ccccc21)c1ccc(S(=O)(=O)N2CCOCC2)cc1, CC1CCCCN1CCCNC(=O)c1ccc(-n2c(=O)c(=O)[nH]c3ccccc32)cc1 (stereo not drawn), Nc1ncnc2c1ncn2C1CC(O)C(CO)O1 (stereo not drawn), Cc1nnc(N(Cc2ccco2)C(=O)c2ccno2)s1, Cc1cc(Cl)ccc1N1C(=O)CC(SCCC(=O)O)C1=O (stereo not drawn), Cc1cc(C(=O)N2CCN(c3ccccn3)CC2)c(C)o1, CC(=O)OC1CCC2(O)CC1(C)CCC1C2CC1(C)C (stereo not drawn), O=S(=O)(c1ccccc1)N1CCC2(CC1)CN(Cc1nccs1)C2, COc1ccc2c3c1OC1CC(O)C=C[C@@]31CCN(C)C2 (stereo partly drawn), COc1c2c(cc3occ(-c4ccc5c(c4)OCO5)c(=O)c13)OC(C)(C)C=C2, Cc1cc(C(=O)COC(=O)c2cccs2)c(C)n1-c1c(C)n(C)n(-c2ccccc2)c1=O, CC(C)CO, CC1(C)OC2CC(=O)OC[C@@]23C1CC(=O)[C@]1(C)C3CC[C@@]2(C)C(c3ccoc3)OC(=O)C3O[C@@]321 (stereo partly drawn), O=C(NCCSc1ccccc1)c1ccco1, CN1CC(=O)N=C1N, COc1cc(OC)c2c(c1Cl)OC1(C2=O)C(O)=CC(=O)CC1C (stereo not drawn), O=C1OC(C(O)CO)C(O)=C1O (stereo not drawn), COC(=O)[C@@]1(Cc2ccccc2)[C@H]2c3cc(C(=O)N(C)C)n(CCSCCO)c3C[C@H]2CN1C(=O)c1ccccc1, C=C1C(=O)C23C(O)C1CCC2[C@]12COC3(O)C(O)C1C(C)(C)CC[C@H]2O (stereo partly drawn), Oc1ccc2ccccc2c1C=NCc1c(O)ccc2ccccc12 -2.14% [at 11.5 µM], Cc1cn(COC/C=C/c2ccccc2)c(=O)[nH]c1=O, CC(C)=CCC/C(C)=C/CC/C(C)=C/CC/C(C)=C/CO, CCc1c(C)c2c(C)[nH]nc2oc1=O, CCCC[C@@H]1C[C@H]1C(NC(=O)c1ccc(-c2ccccc2)cc1)c1ccc(-c2ccccc2)cc1 (stereo partly drawn), Cc1c(C(=O)OCc2cc(=O)n3cc(Br)ccc3n2)oc2ccccc12, FC(F)(F)c1ccc(CN2C[C@@H]3C(c4ccccc4)C4(c5ccccc5)CC3(C4)[C@H]2c2ccccc2)cc1 (stereo partly drawn)
